GPR151 activ: activators of human GPR151. Q8TDV0. PathHunter beta-arrestin GPR151 cells, luminescence. activation, % at 11.2 µM. actives 1% (n = 650,000); in the data active = activation above about 4.9%;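 note: 0% = median of compound wells and 100% = cells with positive control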
MITF inh: blocks human microphthalmia-associated transcription factor; inhibition, % at 2.6 µM; AlphaScreen MITF homodimerization, bead proximity signal; O75030; actives 0.91% (n = 650,000); in the data active = inhibition above about 50%;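 note: 0% = vehicle wells with protein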
TEAD-YAP block: TEAD-YAP interaction inhibition | actives 1.4% (n = 640,000) | AID 1259422 | HEK-TIYL cells, TEAD-Gal4/YAP UAS-luciferase luminescence | inhibition, % at 9.12 µM; in the data active = inhibition above about 32%;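 note: 0% = median of test compound wells and 100% = reference inhibitor wells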
FBW7 act: activators of human E3 ligase FBW7 | AlphaScreen FBW7–phospho-cyclin E peptide binding, activator screen | AID 1259310 | actives 0.13% (n = 650,000) | Q969H0 | normalized activity (activation), % at 26.1 µM; in the data active = normalized activity above about 1.9%;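 note: purified mutant Fbw7 with reduced substrate affinity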
* hit, by the source's call; ! = not active in a repeat. Sampled rows, rich in hits. Any-hit rate of the full collection: about 3.5%.

SMILES | GPR151 activ | MITF inh | TEAD-YAP block | FBW7 act
O=C1C(=O)N(Cc2ccc(Br)cc2)c2ccccc21 | 1 | 9 | 13 | 0
CCCn1cc(-c2ccnc(Nc3ccc(-n4cnc(C)n4)cc3)c2)c(-c2ccc(F)cc2)n1 | 1 | 29 | -7 | 0
c1cncc(CNc2nc(NCc3nc4ccccc4[nH]3)c3ncn(-c4ccsc4)c3n2)c1 | 1 | -8 | 86* | 0
O=C(Cn1nnc(-c2ccccc2)n1)N/N=C/c1ccc(O)c(O)c1O | 1 | 66* | 8 | -1
COc1ccccc1-c1ccnc(Nc2ccc(S(N)(=O)=O)cc2)n1 | 1 | 68* | 34* | 1
CCOC(=O)c1[nH]c(C)c(C(=O)N2CC(C)CC(C)C2)c1C (centres undefined) | -1 | -2 | 44* | 0
CNC(=O)c1ccnc(Nc2cc(Nc3ccccc3C(=O)NC)c(C(F)(F)F)cn2)c1 | -1 | 1 | 85* | 0
O=C(OCc1cc([N+](=O)[O-])cc2c1OCOC2)c1cccs1 | 1 | -3 | -2 | 0
COc1cccc(CNc2ncc(-c3cccc(OC)c3)n2C)c1 | 3 | 36 | 54* | 0
COCC(=O)N1CCN(Cc2csc(-c3ccccc3)n2)CC1 | 1 | 14 | -31 | 0
c1cc(-n2cnc3c(Nc4ccc5c(c4)OCO5)nc(Nc4ccc(N5CCOCC5)cc4)nc32)cs1 | 0 | 17 | 42* | 0
CC(=O)Nc1cccc(-c2cnc3c(NCc4ccco4)nccn23)c1 | 2 | 12 | 47* | 2.3*
O=C(O)c1ccc2nc(-c3ccccc3)sc2c1 | -5 | 19 | -13 | 0
O=C(CNCc1ccccc1)Nc1ccc(C(=O)N2CCCC2)cc1 | -6 | 7 | 44* | 0
CN(C)C=Nc1ncc2c3ccccc3n(CCN(C)C)c2c1C#N | -1 | 8 | 16 | 0
O=C(CC1(O)C(=O)N(Cc2ccccc2Cl)c2ccccc21)c1ccccc1O (centres undefined) | 0 | 22 | 7 | 1
c1ccc(Oc2cccc(CSc3nc4ccccc4[nH]3)c2)cc1 | -1 | 7 | 34* | 0
C[n+]1ccccc1/C=C/C1=C(c2ccccc2)Oc2ccccc2O1 | 2 | 0 | 83* | 0
Cc1cn2c3c(=O)n(C)c(=O)n(C)c3nc2n1CCNc1ccccc1 | 0 | 9 | 7 | 0
COc1ccc(Br)cc1/C=N/NC(=O)CNc1ccccc1C | 0 | -7 | -4 | 0
CC(C)(C)c1ccc(-c2nc3ccccc3c(=O)[nH]2)cc1 | -1 | -7 | 83* | 0
COc1ccc(-c2c3cc(O)c(=O)cc-3oc3cc(O)c(O)cc23)cc1C | -2 | 109* | 0 | -1
CC(=O)c1ccc(C(=O)Nc2nccs2)cc1 | -2 | 23 | 19 | 0
Cc1ccc([N+](=O)[O-])cc1NC(=O)C1CC(=O)OC12CCCCC2 (centres undefined) | 1 | 6 | 5 | 0
Cc1cccc(NC(=O)CCC2CCN(C(=O)CCOc3ccccc3)CC2)c1 | -1 | 2 | -7 | 0
SMILES | GPR151 activ | MITF inh | TEAD-YAP block | FBW7 act
CN1C2CCC1/C(=C\c1ccco1)C(=O)/C2=C\c1ccco1 | -1 | 54* | 4 | 0
CC(C)c1ccc(NC(=O)c2ccc([N+](=O)[O-])cc2)cc1 | -1 | 21 | -20 | 0
Cc1ccc(C(=O)c2cc([N+](=O)[O-])ccc2N2CCOCC2)c(C)c1 | -1 | 15 | 62* | 0
CN1C(=O)/C(=C2\SC(=S)N(CC(=O)O)C2=O)c2ccccc21 | 1 | 9 | -5 | 0
COc1cc(Nc2cc(C)nc(NCc3ccc4c(c3)OCO4)n2)cc(OC)c1OC | 4 | 16 | 43* | 1
Cn1c(SCC(=O)N(C2CCCCC2)C2CCS(=O)(=O)C2)nnc1C(F)(F)F (centres undefined) | 1 | 2 | 8 | 0
COc1cc(CN2CCN(S(=O)(=O)c3ccc(NC(C)=O)cc3)CC2)ccc1OCc1ccccc1 | 2 | 40 | 31 | 0
CCOC(=O)c1c(NC(=O)CSc2nnc(CNC(=O)COc3ccccc3)n2Cc2ccccc2)sc2c1CCCCC2 | -1 | -4 | 9 | 0
c1cnc(Nc2nc(NC3CC3)c3ncn(-c4ccsc4)c3n2)cn1 | 1 | 11 | 34* | 0
c1ccc(-c2nc(NCCCN3CCOCC3)cc(-c3ccncc3)n2)cc1 | -2 | 5 | 10 | 0
CCOC(=O)c1[nH]c(C)c(C(=O)c2ccc(Cl)cc2)c1C | 2 | 13 | 40* | 0
O=C(Nc1ccc(-n2ncc3ccc(-c4nn[nH]n4)cc32)cc1)c1ccccc1 | -2 | -14 | -7 | 0
CCOc1ccc(-c2noc(CCC(=O)NC)n2)cc1OC | 0 | -1 | -15 | 0
COC(=O)C(C)CN1CCc2ccccc2C1 (centres undefined) | -1 | 47 | -1 | 1
CC(=O)N1CCCC(c2nnc(-c3ccccc3F)s2)C1 (centres undefined) | -6 | -1 | 82* | 0
O=C(Nc1ccc(-c2nc3cccnc3s2)cc1)c1ccccc1Br | -1 | 14 | -36 | 0
Cc1nnc2n1NC(c1ccc(Cl)cc1)C(C(=O)N1CCOCC1)S2 (centres undefined) | 1 | -7 | -8 | 0
N#CC1=C(N)Oc2cc(N)ccc2C1C1CCCCC1 (centres undefined) | 2 | -2 | 46* | 0
COC(=O)c1[nH]c2c(c1C)C(=O)CC(c1ccccc1Cl)C2 (centres undefined) | 0 | 20 | 52* | 0
O=C1NC(=O)N(Cc2ccco2)C(=O)/C1=C\c1ccc(-c2ccc([N+](=O)[O-])cc2)o1 | 0 | 75* | -6 | 0
Cc1ccccc1-n1nc2c(c1NC(=O)c1c(F)cccc1F)CS(=O)C2 (centres undefined) | -1 | -5 | -8 | 0
CC1=C(C(=O)Nc2ccc(Cl)cc2)C(c2ccccc2)NC(=O)N1 (centres undefined) | -1 | -14 | 17 | 0
CC(C)COc1ccc(C(=O)NCCC(=O)O)cc1 | 1 | 22 | 8 | 0
COC(=O)c1ccc(C)c(NS(=O)(=O)c2ccc(F)cc2)c1 | -2 | -1 | -4 | 0
COc1ccc(C(=O)Nn2c(-c3cccc(C)c3)nc3ccccc3c2=O)c(OC)c1 | 0 | 15 | 0 | 0
SMILES | GPR151 activ | MITF inh | TEAD-YAP block | FBW7 act
COc1cc(C)ccc1OCCN1CCCC(C)C1 (centres undefined) | -1 | 44 | 3 | 0
CNC(=O)c1ccccc1Nc1cc(Nc2ccc(C(=O)N(C)C)cn2)ncc1C(F)(F)F | -1 | -4 | 84* | 0
Cc1cc(/C=C2\Sc3ccccc3N2C)cc(C)[n+]1CCCN1CCOCC1 | 0 | 1 | 41* | 0
O=C(Nc1ccc(Nc2nccc(-c3ccc4nc(C5CC5)[nH]c(=O)c4c3)n2)cc1)N1CCCC1 | 1 | 39 | -16 | 2
Cn1nnnc1Sc1ccc([N+](=O)[O-])c2cnccc12 | 0 | -9 | 35* | 0
CC(=O)Nc1ccc(-c2cn[nH]c2-c2ccc(F)cc2)cc1 | 2 | -8 | -1 | 0
Cc1nn2c(C(F)(F)F)cc(-c3ccc(Cl)cc3)nc2c1C(=O)N1CCCc2ccccc21 | -1 | -4 | -12 | 0
COc1ccc(S(=O)(=O)Nc2ccc3c(c2)n(C)c(=O)n3C)cc1 | 1 | -3 | 11 | 0
CCOC(=O)c1c(C)oc2cc(C)c(NS(=O)(=O)c3cccs3)cc12 | 1 | 5 | 46* | 0
